Key:
[1] = target: MAP kinase-activated protein kinase 2 (Homo sapiens) (UniProt P49137); settings: at 10 µM
[2] = target: MAP kinase-activated protein kinase 3 (Homo sapiens) (UniProt Q16644); settings: at 10 µM
[3] = target: Serine/threonine-protein kinase MARK1 (Homo sapiens) (UniProt Q9P0L2); settings: at 1 µM
[4] = target: Serine/threonine-protein kinase MARK1 (Homo sapiens) (UniProt Q9P0L2); settings: at 10 µM
[5] = target: Dual specificity mitogen-activated protein kinase kinase 1 (Homo sapiens) (UniProt Q02750); settings: at 1 µM
[6] = target: Dual specificity mitogen-activated protein kinase kinase 1 (Homo sapiens) (UniProt Q02750); settings: at 10 µM
[7] = target: Maternal embryonic leucine zipper kinase (Homo sapiens) (UniProt Q14680); settings: at 1 µM
[8] = target: Maternal embryonic leucine zipper kinase (Homo sapiens) (UniProt Q14680); settings: at 10 µM
[9] = target: Misshapen-like kinase 1 (Homo sapiens) (UniProt Q8N4C8); settings: at 1 µM
[10] = target: Misshapen-like kinase 1 (Homo sapiens) (UniProt Q8N4C8); settings: at 10 µM
[11] = target: T1, Dual specificity mitogen-activated protein kinase kinase 6 (Homo sapiens) (UniProt P52564); settings: at 1 µM
T1 sequence (whole entry): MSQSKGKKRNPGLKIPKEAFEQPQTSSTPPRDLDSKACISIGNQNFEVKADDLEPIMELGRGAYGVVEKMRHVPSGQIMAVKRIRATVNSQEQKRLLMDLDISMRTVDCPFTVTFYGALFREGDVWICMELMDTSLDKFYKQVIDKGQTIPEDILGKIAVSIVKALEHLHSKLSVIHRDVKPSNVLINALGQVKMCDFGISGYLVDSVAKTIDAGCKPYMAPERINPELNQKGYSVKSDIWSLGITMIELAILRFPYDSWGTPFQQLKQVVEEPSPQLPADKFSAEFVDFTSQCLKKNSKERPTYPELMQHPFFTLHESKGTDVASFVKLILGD

[12] = target: T1, Dual specificity mitogen-activated protein kinase kinase 6 (Homo sapiens); settings: at 10 µM
[13] = target: T2, Dual specificity mitogen-activated protein kinase kinase 7 (Homo sapiens) (UniProt O14733); settings: at 1 µM
T2 sequence (whole entry): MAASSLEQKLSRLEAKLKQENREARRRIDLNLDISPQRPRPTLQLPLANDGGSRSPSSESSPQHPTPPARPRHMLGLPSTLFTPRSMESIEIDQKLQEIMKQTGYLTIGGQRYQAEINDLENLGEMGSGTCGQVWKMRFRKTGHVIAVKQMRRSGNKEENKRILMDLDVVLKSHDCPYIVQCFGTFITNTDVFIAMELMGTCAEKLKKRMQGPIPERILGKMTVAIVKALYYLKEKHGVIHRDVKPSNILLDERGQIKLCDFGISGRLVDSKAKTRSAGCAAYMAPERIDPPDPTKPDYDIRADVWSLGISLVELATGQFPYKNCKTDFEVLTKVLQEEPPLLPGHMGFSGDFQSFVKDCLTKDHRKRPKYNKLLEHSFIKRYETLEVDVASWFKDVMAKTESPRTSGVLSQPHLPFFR

[14] = target: T2, Dual specificity mitogen-activated protein kinase kinase 7 (Homo sapiens); settings: at 10 µM
[15] = target: Myosin light chain kinase, smooth muscle (Homo sapiens) (UniProt Q15746); settings: at 1 µM
[16] = target: Myosin light chain kinase, smooth muscle (Homo sapiens) (UniProt Q15746); settings: at 10 µM
[17] = target: Mitogen-activated protein kinase kinase kinase 9 (Homo sapiens) (UniProt P80192); settings: at 1 µM
[18] = target: Mitogen-activated protein kinase kinase kinase 9 (Homo sapiens) (UniProt P80192); settings: at 10 µM
[19] = target: Serine/threonine-protein kinase MRCK alpha (Homo sapiens) (UniProt Q5VT25); settings: at 1 µM
[20] = target: Serine/threonine-protein kinase MRCK alpha (Homo sapiens) (UniProt Q5VT25); settings: at 10 µM

Sequence of Maternal embryonic leucine zipper kinase (Homo sapiens) (Q14680 whole entry, looked up): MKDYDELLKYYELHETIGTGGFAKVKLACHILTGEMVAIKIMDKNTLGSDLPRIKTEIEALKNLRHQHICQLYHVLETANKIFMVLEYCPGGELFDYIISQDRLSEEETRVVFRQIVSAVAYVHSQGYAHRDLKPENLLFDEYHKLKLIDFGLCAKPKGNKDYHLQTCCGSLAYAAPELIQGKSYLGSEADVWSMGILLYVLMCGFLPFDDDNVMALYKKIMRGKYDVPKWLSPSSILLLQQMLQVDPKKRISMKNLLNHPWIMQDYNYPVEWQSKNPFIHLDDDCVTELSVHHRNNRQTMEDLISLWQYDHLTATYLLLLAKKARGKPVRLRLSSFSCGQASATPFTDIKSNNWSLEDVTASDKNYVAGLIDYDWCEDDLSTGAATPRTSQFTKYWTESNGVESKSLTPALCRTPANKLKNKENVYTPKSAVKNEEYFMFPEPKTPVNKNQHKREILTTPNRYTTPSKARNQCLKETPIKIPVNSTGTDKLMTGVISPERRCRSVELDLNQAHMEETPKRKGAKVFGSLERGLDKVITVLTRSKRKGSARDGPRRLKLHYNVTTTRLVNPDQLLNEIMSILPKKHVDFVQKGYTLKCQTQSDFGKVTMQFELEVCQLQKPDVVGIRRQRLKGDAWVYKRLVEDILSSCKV
Sequence of Dual specificity mitogen-activated protein kinase kinase 1 (Homo sapiens) (Q02750 whole entry): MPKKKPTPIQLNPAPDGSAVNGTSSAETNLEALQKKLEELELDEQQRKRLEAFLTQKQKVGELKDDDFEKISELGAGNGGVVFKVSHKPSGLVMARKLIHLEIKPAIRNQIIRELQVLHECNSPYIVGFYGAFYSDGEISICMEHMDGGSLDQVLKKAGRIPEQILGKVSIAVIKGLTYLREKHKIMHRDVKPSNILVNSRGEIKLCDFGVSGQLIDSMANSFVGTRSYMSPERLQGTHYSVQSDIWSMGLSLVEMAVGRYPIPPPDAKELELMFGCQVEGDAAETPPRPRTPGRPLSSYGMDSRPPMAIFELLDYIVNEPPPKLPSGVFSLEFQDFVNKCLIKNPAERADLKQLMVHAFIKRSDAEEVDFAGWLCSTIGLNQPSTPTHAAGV
Sequence of Misshapen-like kinase 1 (Homo sapiens) (Q8N4C8 whole entry, looked up): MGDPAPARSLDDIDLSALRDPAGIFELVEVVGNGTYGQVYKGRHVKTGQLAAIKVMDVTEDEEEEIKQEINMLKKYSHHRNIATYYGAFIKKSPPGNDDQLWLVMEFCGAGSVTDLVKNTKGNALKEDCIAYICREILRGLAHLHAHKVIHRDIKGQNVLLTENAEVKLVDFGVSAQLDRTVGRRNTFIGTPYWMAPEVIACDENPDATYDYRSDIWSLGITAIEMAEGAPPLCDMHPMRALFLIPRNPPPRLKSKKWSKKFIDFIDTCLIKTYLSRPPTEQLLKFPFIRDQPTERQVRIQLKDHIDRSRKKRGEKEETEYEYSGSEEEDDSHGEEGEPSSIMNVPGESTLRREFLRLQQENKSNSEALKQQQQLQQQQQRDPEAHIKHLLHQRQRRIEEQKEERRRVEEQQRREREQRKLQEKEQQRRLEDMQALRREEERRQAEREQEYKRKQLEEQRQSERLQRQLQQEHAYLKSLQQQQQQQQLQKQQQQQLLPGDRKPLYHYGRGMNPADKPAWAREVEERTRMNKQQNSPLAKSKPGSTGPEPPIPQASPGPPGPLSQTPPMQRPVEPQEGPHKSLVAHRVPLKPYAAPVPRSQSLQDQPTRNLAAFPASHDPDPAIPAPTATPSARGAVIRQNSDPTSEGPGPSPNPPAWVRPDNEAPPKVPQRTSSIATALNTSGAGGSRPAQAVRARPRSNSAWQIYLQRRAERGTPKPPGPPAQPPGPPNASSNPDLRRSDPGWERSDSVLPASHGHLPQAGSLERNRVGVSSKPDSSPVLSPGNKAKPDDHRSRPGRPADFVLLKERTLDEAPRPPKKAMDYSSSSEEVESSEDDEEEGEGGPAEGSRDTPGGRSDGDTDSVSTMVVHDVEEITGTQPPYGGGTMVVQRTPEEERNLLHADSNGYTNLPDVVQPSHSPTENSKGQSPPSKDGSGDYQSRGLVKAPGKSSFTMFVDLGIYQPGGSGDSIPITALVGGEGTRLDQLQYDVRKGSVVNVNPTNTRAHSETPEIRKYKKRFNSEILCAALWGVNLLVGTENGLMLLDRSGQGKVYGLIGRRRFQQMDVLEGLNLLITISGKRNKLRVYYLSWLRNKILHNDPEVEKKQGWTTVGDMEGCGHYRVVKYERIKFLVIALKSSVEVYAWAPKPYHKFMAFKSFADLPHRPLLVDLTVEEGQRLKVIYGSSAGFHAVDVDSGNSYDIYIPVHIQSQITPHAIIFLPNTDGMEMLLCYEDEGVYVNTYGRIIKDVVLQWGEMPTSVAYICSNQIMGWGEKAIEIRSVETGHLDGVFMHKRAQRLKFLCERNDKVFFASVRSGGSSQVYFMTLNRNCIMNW
Sequence of Mitogen-activated protein kinase kinase kinase 9 (Homo sapiens) (P80192 whole entry, looked up): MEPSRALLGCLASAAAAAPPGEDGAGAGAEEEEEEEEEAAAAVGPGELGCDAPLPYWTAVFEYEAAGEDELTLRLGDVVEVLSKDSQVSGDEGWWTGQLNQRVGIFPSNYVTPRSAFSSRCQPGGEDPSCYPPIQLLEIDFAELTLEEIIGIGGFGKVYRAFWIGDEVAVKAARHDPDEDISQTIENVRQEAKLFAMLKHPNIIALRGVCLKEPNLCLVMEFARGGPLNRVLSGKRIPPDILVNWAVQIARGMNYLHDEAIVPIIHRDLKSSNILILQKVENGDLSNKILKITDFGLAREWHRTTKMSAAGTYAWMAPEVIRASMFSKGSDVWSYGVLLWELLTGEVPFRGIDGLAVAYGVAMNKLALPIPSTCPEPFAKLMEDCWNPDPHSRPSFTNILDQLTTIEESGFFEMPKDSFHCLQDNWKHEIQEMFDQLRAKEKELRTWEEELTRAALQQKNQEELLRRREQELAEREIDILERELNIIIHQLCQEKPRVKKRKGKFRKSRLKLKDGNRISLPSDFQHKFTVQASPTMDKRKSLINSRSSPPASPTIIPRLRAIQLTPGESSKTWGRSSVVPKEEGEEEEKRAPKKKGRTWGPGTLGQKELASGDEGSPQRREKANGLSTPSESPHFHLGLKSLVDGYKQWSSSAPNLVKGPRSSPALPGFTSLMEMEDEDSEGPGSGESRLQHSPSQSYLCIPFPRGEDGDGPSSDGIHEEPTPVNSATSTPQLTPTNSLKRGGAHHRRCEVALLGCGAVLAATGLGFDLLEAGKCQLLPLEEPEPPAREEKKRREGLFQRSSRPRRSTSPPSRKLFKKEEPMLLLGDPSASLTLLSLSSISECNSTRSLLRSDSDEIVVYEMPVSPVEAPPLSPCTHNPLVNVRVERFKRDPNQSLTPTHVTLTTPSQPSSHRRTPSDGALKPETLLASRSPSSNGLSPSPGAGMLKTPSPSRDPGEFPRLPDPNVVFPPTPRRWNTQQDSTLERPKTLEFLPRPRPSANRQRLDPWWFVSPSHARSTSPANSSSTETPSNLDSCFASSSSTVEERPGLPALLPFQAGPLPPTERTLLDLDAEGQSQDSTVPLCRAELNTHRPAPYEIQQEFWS
Sequence of Serine/threonine-protein kinase MARK1 (Homo sapiens) (Q9P0L2 whole entry, looked up): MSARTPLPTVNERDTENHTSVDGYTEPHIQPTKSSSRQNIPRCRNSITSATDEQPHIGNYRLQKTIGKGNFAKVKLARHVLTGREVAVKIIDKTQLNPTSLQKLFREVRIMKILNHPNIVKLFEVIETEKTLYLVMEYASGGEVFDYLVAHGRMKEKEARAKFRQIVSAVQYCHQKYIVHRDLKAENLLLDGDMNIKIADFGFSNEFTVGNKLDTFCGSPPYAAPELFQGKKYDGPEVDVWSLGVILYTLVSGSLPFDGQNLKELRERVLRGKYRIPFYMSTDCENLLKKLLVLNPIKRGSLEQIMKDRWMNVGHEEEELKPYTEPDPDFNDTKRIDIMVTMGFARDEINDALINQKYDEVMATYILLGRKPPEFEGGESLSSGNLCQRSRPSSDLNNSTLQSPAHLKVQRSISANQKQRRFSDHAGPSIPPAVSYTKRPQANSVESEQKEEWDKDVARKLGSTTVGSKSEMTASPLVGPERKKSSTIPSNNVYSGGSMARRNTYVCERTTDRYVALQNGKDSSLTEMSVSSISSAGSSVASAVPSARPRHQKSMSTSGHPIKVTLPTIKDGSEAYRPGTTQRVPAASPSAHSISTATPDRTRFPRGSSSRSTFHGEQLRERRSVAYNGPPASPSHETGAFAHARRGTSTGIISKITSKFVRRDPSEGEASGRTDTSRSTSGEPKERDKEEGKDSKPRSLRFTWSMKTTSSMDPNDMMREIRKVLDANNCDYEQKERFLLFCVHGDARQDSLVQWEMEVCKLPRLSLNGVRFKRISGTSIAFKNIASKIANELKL
Sequence of MAP kinase-activated protein kinase 2 (Homo sapiens) (P49137 whole entry, looked up): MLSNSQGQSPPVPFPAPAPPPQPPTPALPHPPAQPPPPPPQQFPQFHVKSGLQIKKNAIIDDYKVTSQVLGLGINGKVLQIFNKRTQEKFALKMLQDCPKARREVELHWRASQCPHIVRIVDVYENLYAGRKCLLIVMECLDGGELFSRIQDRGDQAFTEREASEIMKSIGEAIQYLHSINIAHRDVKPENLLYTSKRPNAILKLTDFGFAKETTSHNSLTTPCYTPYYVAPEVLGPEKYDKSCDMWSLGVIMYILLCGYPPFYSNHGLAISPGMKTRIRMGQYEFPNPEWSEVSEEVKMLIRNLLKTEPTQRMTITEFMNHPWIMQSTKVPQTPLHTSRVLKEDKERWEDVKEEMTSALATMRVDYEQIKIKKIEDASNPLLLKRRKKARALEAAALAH
Sequence of MAP kinase-activated protein kinase 3 (Homo sapiens) (Q16644 whole entry, looked up): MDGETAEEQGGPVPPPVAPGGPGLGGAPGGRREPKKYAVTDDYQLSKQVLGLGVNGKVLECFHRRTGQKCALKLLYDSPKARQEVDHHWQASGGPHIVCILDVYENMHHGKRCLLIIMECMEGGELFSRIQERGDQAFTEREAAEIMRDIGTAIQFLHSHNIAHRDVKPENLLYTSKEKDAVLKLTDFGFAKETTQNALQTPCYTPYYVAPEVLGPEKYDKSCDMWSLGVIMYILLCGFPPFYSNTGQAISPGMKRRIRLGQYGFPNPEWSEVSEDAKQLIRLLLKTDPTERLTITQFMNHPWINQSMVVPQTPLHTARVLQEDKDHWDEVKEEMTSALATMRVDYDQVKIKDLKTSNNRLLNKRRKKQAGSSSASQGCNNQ

Row | SMILES | residual activity [1] | residual activity [2] | residual activity [3] | residual activity [4] | residual activity [5] | residual activity [6] | residual activity [7] | residual activity [8] | residual activity [9] | residual activity [10] | residual activity [11] | residual activity [12] | residual activity [13] | residual activity [14] | residual activity [15] | residual activity [16] | residual activity [17] | residual activity [18] | residual activity [19] | residual activity [20]
1 | NC(=O)c1ccc2[nH]c(-c3ccc(Oc4ccc(Cl)cc4)cc3)nc2c1 | 126% | 127% | 85% | 70% | 91% | 111% | 91% | 83% | 91% | 66% | 91% | 94% | 94% | 103% | 93% | 96% | 89% | 34% | 113% | 127%
2 | COc1cc2ncnc(Nc3ccc(Oc4ccccc4)cc3)c2cc1OC | 108% | 127% | 83% | 81% | 89% | 38% | 76% | 129% | 99% | 89% | 79% | 83% | 87% | 81% | 72% | 91% | 18% | 4% | 103% | 134%
3 | c1ccc2c(-c3ccncc3)c[nH]c2c1 | 94% | 101% | 81% | 77% | 87% | 75% | 91% | 76% | 85% | 43% | 77% | 93% | 101% | 94% | 72% | 66% | 74% | 60% |  | 
4 | O=c1c2ccccc2[nH]c(=S)n1CCN1CCC(=C(c2ccc(F)cc2)c2ccc(F)cc2)CC1 | 89% | 86% | 100% | 87% | 98% | 92% | 86% | 86% | 88% | 65% | 107% | 93% | 82% | 90% | 73% | 86% | 92% | 101% | 107% | 103%
5 | CC(=O)O/N=C1\C(=C2\C(=O)Nc3cc(Br)ccc32)Nc2ccccc21 | 93% | 90% | 77% | 39% | 98% | 113% | 69% | 52% | 103% | 86% | 96% | 76% | 83% | 105% | 90% | 71% | 55% | 16% | 93% | 101%
6 | CN(C)c1ccc(/C=C2\C(=O)Nc3ccccc32)cc1 | 93% | 94% | 83% | 49% | 114% | 73% | 49% | 26% | 82% | 30% | 97% | 91% | 91% | 84% | 77% | 56% | 39% | 16% | 113% | 105%
7 | O=C1NC(=O)/C(=C\c2ccc3nccnc3c2)S1 | 85% | 91% | 86% | 71% | 108% | 84% | 64% | 31% | 89% | 61% | 95% | 85% | 96% | 88% | 81% | 62% | 80% | 53% | 106% | 93%
